Hit rate of the full screen: of about 290,000 compounds, about 27,000 (9.3%) were called active. Cut-off read from the data, not from the text of the source: active = inhibition mostly above about 28% (no sharp cut-off); inactive = mostly below about 43%. The full list was thinned out, with actives kept by preference.

The nature of the test: A qHTS for Small Molecule Inhibitors of Shiga Toxin. Note: 0% is about no effect. As to conditions: Vero cells, Shiga toxin protein synthesis inhibition reporter; at 38.7 µM, hits give high values.
For the compound `CCCCn1c(N)c(N(CCOC)C(=O)c2oc3ccc(OC)cc3c2C)c(=O)[nH]c1=O`, the inhibition was -5% (inactive).

In the case of `COc1ccc(OC)c(NC(=O)Cc2cccs2)c1`, the inhibition is 9.31% (inactive).

Take `COc1ccc2ccccc2c1/C=N/NC(=O)c1cc(C)[nH]n1`: the inhibition was 7.72% (inactive).

On to `CCn1c(SCCC(C)C)nnc1-c1c[nH]c2ccccc12`, for which the inhibition is -3.59% (inactive).

Turning to `Cc1ccccc1-c1nc(CS(=O)(=O)CC(=O)NC(C)c2ccccc2)c(C)o1` (stereo not drawn), the inhibition is -2.18% (inactive). As for `CC(CCc1ccc(O)cc1)NCc1ccc(Cl)cc1Cl` (stereo not drawn), the inhibition was -4.82% (inactive).

In the case of `COc1cc(S(=O)(=O)N2CCN=C2c2ccccc2)ccc1Cl`, the inhibition is -4.87% (inactive). Take `CN(C(=O)CSc1nnnn1-c1ccccc1)C1CCCCC1`: the inhibition is 31.7% (inactive). For `COc1ccc2oc(=O)c(C(=O)NCc3ccccn3)cc2c1`, the inhibition is 24.7% (inactive).

Consider `Cc1ccc(NC(=O)c2cccnc2C(=O)Nc2ccc(C)cc2)cc1`, for which the inhibition is 20.9% (inactive). The same measure for `Cc1ccc(NC2CCCN(C(=O)CCC3(C)CC3)C2)cc1C` (stereo not drawn): -22.1% (inactive). For the compound `Cc1cnc(CN(C)C(=O)CC2C(=O)NCCN2Cc2cccc(F)c2F)[nH]1` (stereo not drawn), the inhibition was -27.4% (inactive).

For `CCC1C/C(=C/c2cccs2)C(=O)/C(=C/c2cccs2)C1` (stereo not drawn), the inhibition was -3.18% (inactive). With `COc1ccc(NC(=O)CC(NC(C)c2ccccc2)C(=O)O)cc1` (stereo not drawn), the inhibition is -9.37% (inactive). Next, `COC(=O)c1c(NC(=O)c2cccs2)sc2c1CCCC2`: 35.1% (inactive).

`Cn1c(CC(=O)Nc2ccc(F)cc2)nnc1SCC(=O)NC1CCCCC1`: the inhibition was -5.18% (inactive).

As to `CCn1cc(CN2CCC(C(=O)Nc3cccc(-c4cccc(Cl)c4)c3)CC2)c(C)n1`, the inhibition was -29.7% (inactive). As for `Cc1cccc(OCC(O)Cn2c(N3CCCCC3)nc3c2c(=O)[nH]c(=O)n3C)c1` (stereo not drawn), the inhibition was 35.6% (inactive). The same measure for `COc1ccccc1NC(=O)CSc1nc2sc3c(c2c(=O)n1-c1ccccc1)CCN(C)C3`: 35.8% (active); for `COc1ccc(C)cc1NC(=O)CNCc1cccs1`: -6.47% (inactive).

On to `Cc1ccc(C)c(NC(=O)c2cc(-c3cc(C)cc(C)c3O)n[nH]2)c1`, for which the inhibition is 1.58% (inactive).

Take `COc1ccccc1C1/C(=C(/O)c2ccc(C)cc2)C(=O)C(=O)N1Cc1ccco1` (stereo not drawn): the inhibition is -8.56% (inactive). The same measure for `Cc1cccc(NC(=S)NCCc2ccc(Cl)cc2)c1C`: 41.2% (inactive); for `CC(=NCc1ccco1)C1=C(O)c2ccccc2C1=O`: 31.2% (inactive). For `C=CCNC(=S)/N=c1/ccccn1Cc1ccccc1`, the inhibition is 2.67% (inactive). The same measure for `COc1ccc(CN2C(=O)C(C)S/C2=N/N=C/c2ccco2)cc1` (stereo not drawn): 137% (active); for `COc1ccc(S(=O)(=O)NCCc2cc3ccc(C)c(C)c3[nH]c2=O)cc1`: 1.8% (inactive). For the compound `O=C(CSc1nnnn1-c1ccc2c(c1)CCC2)Nc1ccc2c(c1)OCCO2`, the inhibition is 33.4% (inactive). Next, `CCc1cc2c(NC(Cc3ccccc3)C(=O)O)ncnc2s1` (stereo not drawn): -7.1% (inactive); `CCOc1ccc(CNC(=O)C2CCCN(c3nnc(C)c4c(C)n(-c5ccccc5)nc34)C2)cc1` (stereo not drawn): -7.91% (inactive); `COc1ccc(N(C)C(=O)CCS(=O)(=O)c2cccc3nsnc23)cc1`: -7.02% (inactive). On to `Cc1[nH][nH]c(=O)c1N=Nc1ccccc1`, for which the inhibition was -4.84% (inactive). The same measure for `COc1ccc(CCNC(=O)C(=O)NCC2OCCN2S(=O)(=O)c2ccc(OC)c(C)c2)cc1` (stereo not drawn): 2.43% (inactive); for `COC(=O)c1cc(CNC(=O)CC(C)c2ccccc2)ccc1OC` (stereo not drawn): -4.17% (inactive). `Cc1c(C(=O)N2CCCc3ccccc32)sc2nc(-c3ccccc3)cn12`: the inhibition is 21.5% (inactive). The same measure for `C=CCSc1nnc(N2C(=O)C(O)=C(C(=O)c3ccco3)C2c2ccc(F)cc2)s1` (stereo not drawn): 19.6% (inactive); for `CCCC(C(=O)NC1CCCC1)N(C(=O)Cn1nnc(-c2ccc(C)o2)n1)c1cccc(O)c1` (stereo not drawn): -4.05% (inactive); for `CCOC(=O)C1CN(S(=O)(=O)c2ccc(OC)cc2)c2cc(Cl)ccc2O1` (stereo not drawn): -12.8% (inactive). For the compound `COc1ccc(S(=O)(=O)NCC(=O)NCc2cc(=O)n(C)c(=O)n2C)cc1F`, the inhibition is -4.87% (inactive). For the compound `Cc1cc(NC(=O)c2cc(-c3cccs3)on2)nn1Cc1ccc(Cl)cc1`, the inhibition was 9.37% (inactive). `CN(c1ccccc1)S(=O)(=O)c1ccc(C(=O)NCCc2ccccc2)cc1`: the inhibition is 50.1% (active).

As to `CC(C)C(=O)NCc1cc(-c2ccc(Cl)cc2)no1`, the inhibition is 10.8% (inactive). For the compound `COC(=O)C1=CN(c2ccc(F)c(F)c2)C=C(C(=O)OC)C1c1ccc([N+](=O)[O-])cc1`, the inhibition was 3.77% (inactive).

On to `Cc1ccc(-n2ncc3c(Nc4cccc(C(=O)O)c4)ncnc32)cc1`, for which the inhibition was 76.6% (active).

With `CN1CCN(S(=O)(=O)c2ccc(NC(=O)c3ccco3)cc2)CC1`, the inhibition was 47.4% (inactive).

Consider `CCOc1ccc2[nH]c(=O)c(CN(CCCO)S(=O)(=O)c3ccc(F)cc3)cc2c1`, for which the inhibition is -6.85% (inactive). Next, `CC(=O)N1CCOc2ccc(S(=O)(=O)N3CCN(c4cccc(C(F)(F)F)c4)CC3)cc21`: -3.75% (inactive). Turning to `Cc1ccc2cc(/C=N/Nc3ccc(C(=O)O)cc3)c(Cl)nc2c1`, the inhibition is 51.3% (active). The same measure for `O=C(NC(c1ccccc1)c1ccccc1)N1CCN(CCO)CC1`: 8.02% (inactive); for `Cc1ccc(-c2cc(C(=O)N3CCc4ccccc4C3)no2)cc1`: 46.6% (active). Next, `COc1cccc(C(C(=O)NC2CCCC2)N(C(=O)c2ccco2)c2cccc(C(C)=O)c2)c1OC` (stereo not drawn): -12.2% (inactive). On to `CCOc1cc(-c2noc(CCCC(=O)NC3CCCCC3)n2)ccc1OC`, for which the inhibition was -9.28% (inactive).

As to `COc1ccc(OCc2cc(C(=O)N3CCCC3)no2)c2ccccc12`, the inhibition is 147% (active).

Consider `COc1ccc(CNc2c(CO)cnc3c2cnn3C)cc1`, for which the inhibition was -11.4% (inactive). The same measure for `CN1/C(=C\C(=O)c2cccnc2Cl)C(C)(C)c2ccccc21`: -10.8% (active); for `CCCCCCN=C(CC)c1c(O)n(CCCC)c(=O)[nH]c1=O`: -8.53% (inactive); for `CCCNC(=O)c1ccc(N2CCC3(CC2)CC(c2ccc(Cl)cc2)=NO3)c([N+](=O)[O-])c1`: 0.364% (inactive). Next, `COc1ccc(C(C(=O)NC(C)(C)C)N(Cc2ccc(F)cc2)C(=O)CCC(=O)Nc2cc(C)on2)cc1` (stereo not drawn): -4.11% (inactive). Regarding `Fc1ccccc1N=C1Nc2cccc3cccc1c23`, the inhibition was 59% (active). The same measure for `CCOC(=O)C1CCN(Cc2c(C(=O)N3CCOCC3)nc3c(C)cccn23)CC1`: -32.7% (inactive). The same measure for `COc1ccc(NC(=O)NN2CCN(C)CC2)c(OC)c1`: -17.8% (inactive); for `Cc1ccc2c(c1)c1ncnc(N3CCc4ccccc4C3)c1n2C`: 61.5% (active). In the case of `Cc1c(C(=O)NC(=S)NCc2cccnc2)oc2ccccc12`, the inhibition was -22.1% (inactive). The same measure for `Cc1ccc(CSCC2Nc3ccc(C(=O)N4CCN(c5ccc(F)cc5)CC4)cc3NC2=O)cc1` (stereo not drawn): 13.1% (inactive). Turning to `O=C(c1ccco1)N1CCN(C(=O)c2ccc(COc3ccc(F)cc3)o2)CC1`, the inhibition is 2.42% (inactive).

Take `COc1cccc(CNC(=O)Cc2csc(Nc3nc(=S)[nH]c4ccccc34)n2)c1`: the inhibition is 1.99% (inactive). With `Cc1nc(N)nc(SCc2ccc([N+](=O)[O-])cc2)c1N`, the inhibition was -4.97% (inactive).

On to `CCC(Cc1ccccc1)NS(=O)(=O)c1ccc2c(c1)NC(=O)CS2` (stereo not drawn), for which the inhibition was 1.38% (inactive).

Consider `COC(=O)c1sccc1N/N=C(\C)c1ccc(F)c(Cl)c1`, for which the inhibition is -5.96% (inactive).

For the compound `COc1ccc(Cc2nnc(SCC(=O)Nc3ccc(C)c(C)c3)o2)cc1OC`, the inhibition was -3.66% (inactive). Next, `COc1ccc(CNC(=O)c2ccc3oc(C(C)C)nc3c2)cc1`: 51.4% (active). With `CN1C(=O)/C(=C/C=C2\SCCN2C)OC1=S`, the inhibition is 70.4% (active). Next, `CCCOC(=O)c1cc2ccccc2oc1=O`: 18.4% (inactive); `CCSc1nnc(SCC(=O)NNC(=O)c2ccccc2F)s1`: -24.4% (inactive). Turning to `N=C1C(c2nc3ccccc3[nH]2)=C(O)CN1NC(=O)c1c[nH]c2ccccc12`, the inhibition was -8.44% (inactive). The same measure for `CCC1CCCCN1C(=O)CSc1nc(C)cc(C)n1` (stereo not drawn): -8.51% (inactive). Next, `CC(=O)N1c2ccc(S(=O)(=O)N3CCCC(C(=O)NCc4ccc(Cl)cc4)C3)cc2CC1C` (stereo not drawn): 8.69% (inactive); `COc1ccc(N(CC(=O)N2CCOCC2)S(=O)(=O)c2ccccc2)cc1Cl`: -9.7% (inactive); `O=C(Nc1ccncc1)c1c(F)cccc1F`: -10.9% (inactive).

For the compound `COc1ccc(/C=N/Nc2cc(N3CCOCC3)nc(C)n2)c(OC)c1`, the inhibition is 6.01% (inactive).

For `CS(=O)(=O)N1CCN=C1SCc1ccc(F)cc1`, the inhibition is 9.38% (inactive).

Turning to `C=CCn1c(SCC(N)=O)nnc1-c1cc2c(s1)CCC(CC)C2` (stereo not drawn), the inhibition is 76.9% (active). The same measure for `CCC(C)NC(=O)c1ccc(N2CCC3(CC2)OCCO3)c([N+](=O)[O-])c1` (stereo not drawn): 50.1% (active); for `O=C(CC(n1cncn1)C(Cl)(Cl)Cl)c1ccc([N+](=O)[O-])cc1` (stereo not drawn): -7.92% (inactive). Next, `Cc1cccc(NC(=O)CCN2CC(C)CC(C)C2)c1` (stereo not drawn): -6.03% (inactive); `Cc1ccc(NC(=O)C2CC(c3ccc(F)cc3)=NO2)cc1` (stereo not drawn): -22.6% (inactive); `COc1ccc(NC(=O)N2CCC(Cc3ccccc3)CC2)cc1`: 35.2% (inactive). The same measure for `CCNc1nc(-c2cc3ccccc3o2)cs1`: 83.5% (active); for `NC(=O)N/N=C\c1cccs1`: 17.5% (inactive). For the compound `Cc1cccc(NC(=O)/C(=C\c2ccco2)NC(=O)c2ccccc2)c1`, the inhibition is -2.02% (inactive). For `Cc1cc(-c2nnc(SCC(=O)Nc3ccc(F)cc3)n2N)n[nH]1`, the inhibition is 12.4% (inactive). As for `COc1ccccc1OCCn1c(SCC(N)=O)nc2ccccc21`, the inhibition was -12.1% (inactive). With `O=C(NCCCN1CCCCC1)C1CCCN(c2ncnc3c2nc2n3CCCCC2)C1` (stereo not drawn), the inhibition was 4.24% (inactive).

For the origin of these results see PubChem BioAssay AID2315 (National Center for Advancing Translational Sciences (NCATS), 2010).
